# Screening results (PubChem)
# Most compounds without a hit are left out; they make up all but 3.8% or so of the library.
# tim10-1 inh: growth inhibitors of tim10-1 mutant yeast. inhibition, % at 20 µM. S. cerevisiae tim10-1 ts strain growth, BacTiter-Glo, 24 h. hit rate 2.2% among 330,000;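 active = inhibition of at least 40%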;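 also: mutant grown at 25 °C; 0% = DMSO wells with yeast and 100% = wells holding no yeast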
# B2AR ag: activates human beta-2 adrenergic receptor causing internalization | P07550 | Am2.2-beta2AR cells, FAP receptor internalization, flow cytometry | response, % (concentration not given with the values) | hit rate 0.43% among 340,000;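 active = response above a set limit, near 3 SD of response in nonfluorescent compounds, cut at about 42% in these data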
# Target sequence (P07550 whole entry, looked up): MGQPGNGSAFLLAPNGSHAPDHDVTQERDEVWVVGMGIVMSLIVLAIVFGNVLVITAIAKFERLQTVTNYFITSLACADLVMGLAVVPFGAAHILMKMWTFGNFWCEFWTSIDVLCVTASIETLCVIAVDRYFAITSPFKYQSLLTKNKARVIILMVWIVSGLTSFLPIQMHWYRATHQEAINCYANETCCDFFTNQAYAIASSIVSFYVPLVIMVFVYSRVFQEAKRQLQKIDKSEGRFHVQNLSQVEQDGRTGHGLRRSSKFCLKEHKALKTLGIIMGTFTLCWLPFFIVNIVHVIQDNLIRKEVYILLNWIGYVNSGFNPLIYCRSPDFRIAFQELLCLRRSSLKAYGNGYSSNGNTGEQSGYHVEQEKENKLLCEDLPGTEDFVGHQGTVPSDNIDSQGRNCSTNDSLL
# PfHsp90 set2: reduces growth (ATP signal) of yeast expressing P. falciparum Hsp90 | S. cerevisiae expressing PfHsp90, BacTiter-Glo ATP, 48 h; yeast lacking PDR1 and PDR3 efflux regulators | inhibition, % at 9.4 µM | hit rate 0.32% among 310,000;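 active = every replicate shows inhibition above about 80%, whatever the replicate mean, limit read from the data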;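 also: 0% = DMSO neutral controls and 100% = 20 µM radicicol positive controls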
# tim23-1 inh: tim23-1 yeast growth inhibition. S. cerevisiae tim23-1 growth, BacTiter-Glo luminescence, 24 h. inhibition, % at 20 µM. hit rate 1.3% among 330,000. AID 463212;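 active = growth inhibition of the mutant yeast at or above 50%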;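 also: temperature-sensitive mutant grown at 25 °C; plate controls were DMSO-treated mutant yeast for no effect and medium wells lacking yeast for full effect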
# TIM10 inh: inhibits growth of TIM10 yeast strain | hit rate 1.4% among 330,000 | S. cerevisiae TIM10 strain growth, BacTiter-Glo luminescence, 24 h | inhibition, % at 10 µM | AID 463195;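 active = inhibition of 40% or more at the single tested concentration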;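 also: wild-type TIM10 isogenic control strain grown at permissive 25 °C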
# tim10-1 conf: tim10-1 yeast growth inhibition, confirmed; hit rate 56% among 7,400; AID 463213; inhibition, % at 20 µM; S. cerevisiae tim10-1 ts strain growth, BacTiter-Glo, 24 h; shares compounds with tim10-1 inh;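 active = inhibition of yeast growth at or above a set limit in either of two repeat tests at 20 µM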;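 also: tim10-1 mutant grown at permissive 25 °C to find synthetic lethal compounds; 0% = DMSO yeast wells and 100% = medium wells without yeast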
# TIM10 conf: TIM10 yeast growth inhibition, confirmed. shares compounds with TIM10 inh. S. cerevisiae tim10 strain growth, BacTiter-Glo luminescence, 24 h. inhibition, % at 10 µM. hit rate 63% among 4,600. AID 463215;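 active = inhibition of yeast growth at or above a set limit in either of two replicates at 10 µM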;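 also: this counterscreen used the strain with wild-type TIM10; 0% = yeast with DMSO and 100% = medium wells lacking yeast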
# An asterisk follows results filed as active; . = no result shown.
SMILES,tim10-1 inh,B2AR ag,PfHsp90 set2,tim23-1 inh,TIM10 inh,tim10-1 conf,TIM10 conf
Cc1ccc(Nc2nnc(SCC(=O)c3ccc(Br)s3)s2)c(C)c1,43.4*,-3.8,-18.6,38.0,46.1*,34.3*,-7.3
O=C1[C@@H](Oc2ccccc2)[C@@H](c2ccccc2)N1c1ccccc1,18.2,-1.5,-20.1,33.7,0.6,.,.
O=C(Nc1ccc(NC(=O)c2cccs2)cc1)c1cccs1,-45.0,-9.7,10.1,-2.6,-6.9,.,.
N#CC1(C#N)CC(C=O)=C(N)C1(C#N)CC(=O)C12CC3CC(CC(C3)C1)C2 (stereo unspecified),40.3*,10.1,21.9,48.4,47.7*,48.0*,39.8*
O=C1CSc2cc(Cl)ccc2N1,.,-8.5,15.4,.,.,.,.
FC(F)Sc1ccc(NC(=S)NC2CCCCC2)cc1,64.5*,0.9,.,31.0,65.9*,67.0*,62.2*
COc1ccccc1C(=O)NCCC(=O)Nc1ccc(S(=O)(=O)N2CCC(C)CC2)cc1,16.1,-2.4,9.9,22.2,4.9,.,.
O=C(Nc1cccc(Cl)c1)NC1CCCCC1,41.4*,-16.0,.,36.2,49.5*,32.5*,22.8
CCCNC(=S)Nc1ccc(Oc2ccccc2)cc1,41.8*,-2.8,4.7,33.2,41.6*,21.4,23.6
Cc1cc(C)c(C(=O)/C=C/c2cccc3ccccc23)c(=O)[nH]1,43.3*,4.8,-1.1,37.0,40.7*,38.3*,-18.6
CCN=C1S/C(=C/c2ccc(-c3ccc(F)cc3)o2)C(=O)N1CC,45.0*,3.3,16.6,21.9,5.5,28.6*,.
COc1cccc(CNCCO)c1OCc1ccccc1Cl,8.6,-3.8,-16.1,7.1,10.4,.,.
O=c1cc(-c2cccs2)oc2ccc(Cl)cc12,25.4,-16.8,-28.1,34.0,6.4,.,.
O=C(c1ccccc1-n1cccn1)N1CCc2c([nH]c3ccccc23)C1c1ccccn1 (stereo unspecified),21.8,1.7,-22.1,29.7,15.8,.,.
O=C(NNC(=S)NC1CCCCC1)c1sc2ccccc2c1Cl,49.8*,7.1,-33.6,45.6,24.9,31.7,.
O=C(Nc1cc(S(=O)(=O)N2CCOCC2)ccc1N1CCCCC1)c1ccccc1Br,27.6,-4.2,-13.0,35.5,26.1,.,.
Cc1ccc(-n2cnc3cc(NCc4cccs4)ccc32)cc1,56.2*,5.2,-6.2,27.9,62.6*,57.2*,63.8*
O=C(OCC(=O)c1ccc[nH]1)c1ccc(C(F)(F)F)cc1,-3.8,-2.4,-8.7,10.9,1.1,.,.
S=C(NCCSCc1ccc(Cl)c(Cl)c1)Nc1ccccc1,54.0*,47.4*,-41.8,35.8,45.2*,27.6,-8.6
Cc1nc2cc(NC(=O)NCc3ccco3)ccc2n1C,0.4,2.4,32.4,9.0,9.4,.,.
FC(F)Sc1ccc(NC(=S)NCC2CCCCC2)cc1,70.5*,2.2,-1.4,47.7,68.8*,60.5*,59.7*
Cc1ccccc1OCC(=O)N/N=C/c1ccc([N+](=O)[O-])o1,44.6*,2.1,-12.3,45.5,41.6*,35.1*,22.8
COc1ccc(NC(=O)CSCC(=O)Nc2cc(Cl)ccc2N2CCCC2)cc1,29.1,-4.4,7.4,25.8,-9.4,.,.
CC1CCC2(CC1)NC(=O)N(CC(=O)NC1CCCCC1C)C2=O (stereo unspecified),2.2,-2.3,.,1.2,-6.2,.,.
COc1ccc([N+](=O)[O-])cc1NCc1ccccc1,42.7*,-0.1,11.7,27.3,8.9,18.8,.
SMILES,tim10-1 inh,B2AR ag,PfHsp90 set2,tim23-1 inh,TIM10 inh,tim10-1 conf,TIM10 conf
Cc1cc(-c2nnc(-c3ccccc3)c(-c3ccccc3)n2)c(C)o1,48.0*,1.9,-18.9,49.3,52.0*,46.5*,30.0
CCC(=O)Nc1cccc(C(=O)/C=C/c2cccs2)c1,45.7*,1.8,-6.9,35.2,42.4*,23.6,18.0
COc1ccc(-c2nn(C)c3sc(C(=O)NCc4ccco4)cc23)cc1OC,-20.7,7.6,-20.8,-20.1,-31.2,.,.
N#Cc1nc(-c2ccccc2F)oc1NCc1ccccc1,36.2,-16.1,23.0,47.2,3.6,.,.
CC(C)N1CCc2c(sc(NC(=O)c3ccc4ccccc4c3)c2C(N)=O)C1,13.4,-23.1,6.9,39.6,18.7,.,.
Oc1cccc(/C=N/N(Cc2ccccc2)c2ccccc2)c1,53.0*,1.5,.,36.5,48.4*,26.0,41.4*
C/C=C(/CCC1NCCc2c1[nH]c1ccccc21)[Si](C)(C)C (stereo unspecified),.,8.8,-24.5,.,.,.,.
Cc1cc2ncn(-c3ncnc4scc(-c5ccccc5)c34)c2cc1C,49.6*,0.0,-38.3,40.2,41.4*,44.8*,36.8*
N/C(=N\OC(=O)c1ccco1)c1ccc(Cl)cc1,47.5*,-3.4,-4.0,49.2,53.9*,47.2*,22.7
COc1ccc(-n2c(=O)c3c4c(sc3n3c(=S)[nH]nc23)CCCC4)cc1,40.0,-15.8,-28.3,30.1,48.2*,37.3*,18.4
Oc1cccc(-c2nc3ccccc3s2)c1,33.9,7.9,-21.2,46.9,29.3,.,.
Cn1c(CCCNC(=O)c2ccco2)nc2ccccc21,.,-1.4,3.3,.,.,.,.
Cc1ccc(O)c(C(=O)CC(=O)c2ccc(Cl)cc2)c1,.,14.8,-39.9,.,.,.,.
COc1cccc(-c2[nH]nc3c2C(c2ccc(C)o2)C(C#N)=C(N)O3)c1 (stereo unspecified),44.9*,.,.,41.8,52.4*,31.6,19.4
CC1CC(C)CN(CCCNS(=O)(=O)c2ccc3c(c2)oc(=O)n3C)C1 (stereo unspecified),-0.8,-56.5,-6.0,1.9,2.3,.,.
O=C(NN1C(=O)/C(=C/c2cccs2)SC1=S)c1ccccc1,-20.9,-0.9,-48.9,6.4,-24.1,.,.
CCOc1ccc(Cl)cc1S(=O)(=O)n1nnc2ccccc21,45.5*,-3.1,-6.2,47.0,51.3*,42.0*,-8.8
CCOC(=O)CSC1=NC(=O)/C(=C\c2ccc(OC(C)=O)cc2)S1,69.0*,25.3,4.8,46.0,51.2*,68.8*,62.8*
CCOC(=O)N/N=C\c1ccc([N+](=O)[O-])o1,16.2,-3.1,-20.7,36.1,7.0,.,.
CCCOc1ccc(CN(CCC#N)C(=S)NC(=O)c2ccccc2)cc1,47.7*,1.7,-84.8,42.2,42.9*,34.8*,-13.8
Cc1cccc(/C=C2\Oc3cc(OS(C)(=O)=O)ccc3C2=O)c1,47.3*,1.0,-10.5,45.9,43.3*,37.2*,-21.6
